# In PubChem BioAssay AID1259415 (National Center for Advancing Translational Sciences (NCATS), 2018):
# Values joined by “and” are separate entries in the source; they are usually repeats but may differ in a detail not shown here. Identical values can stand only once. The whole screen tested about 410,000 compounds, of which about 18,000 (4.4%) were called active. Not shown: some 7% with an inconclusive outcome. This is one part of a sample in which actives are shown more often than they occur. Cut-off read from the data, not from the text of the source: active = activity change below about -60%; inconclusive = no clear call, values can overlap the other calls; inactive = above about -39%.
# Test: qHTS Assay for inhibitors of the human cytomegalovirus (HCMV)
# Conditions: HFF cells, HCMV-luciferase reporter, 72 h; at 57.5 µM; hits give low values
# Procedure, shortened: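 Screen run at 2 compound doses on HFFs infected with reporter HCMV, MOI 1 PFU/cell. Luciferase activity from cell lysates at 72 h post infection gave inhibition relative to buffer-only and Salinomycin wells.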
# % is set by controls: 0 for no effect and ±100 for the full control effect.
row,Compound,"activity change, negative = inhibition"
1,CC[C@@H](C)[C@H](NC(=O)CCc1c(C)c2cc3c4c(oc3c(C)c2oc1=O)CCCC4)C(=O)O,-33.8% (inactive)
2,Fc1ccc(OCc2nn3c(Cn4nnc5ccccc54)nnc3s2)cc1,-1.96% (inactive)
3,CC(=O)c1ccc(NS(=O)(=O)c2ccc(-c3cc(C)no3)s2)cc1,0% (inactive)
4,CCCN(C(=O)Cn1ncc2c([nH]c3ccc(C)cc32)c1=O)c1ccccc1C,-8.94% (inactive)
5,CC(C)(C)C1CCc2c(sc3nc(SCC(N)=O)nc(N)c23)C1 (configuration not stated),-100% (active)
6,CC1CCN(CCCNC(=O)CN2C(=O)CSc3ccc(S(=O)(=O)N4CCCCC4)cc32)CC1,16.9% (inactive) and -5.47% (inactive)
7,NC(=S)NN=Cc1ccc(OC(=O)COc2cc(Cl)c(Cl)cc2Cl)cn1,-75.3% (active)
8,COc1ccc(N2CCN(C3=NS(=O)(=O)C(c4cccc(Br)c4)=C3C)CC2)cc1,-29.4% (inactive)
9,COc1cccc(C(=O)c2sc3nc(-c4ccccc4)cc(C(F)(F)F)c3c2N)c1,7.18% (inactive)
10,COc1ccc(C(=O)NCC(=O)N/N=C/c2ccc([N+](=O)[O-])s2)cc1OC,-92.4% (active)
11,CCOC(=O)C(Cc1ccccc1)NC(=O)CCc1c(C)nc2c(c(C)nn2-c2ccc(C)c(C)c2)c1C (configuration not stated),35.7% (inactive)
12,Cc1oc(C)c2c(=O)cc(-c3ccc4c(c3)OCO4)cc(OC(=O)c3ccc(Cl)cc3)c12,8.11% (inactive)
13,C[C@@H]1C[C@@H]2O[C@H]2/C=C\C=C\C(=O)Cc2c(Cl)c(O)cc(O)c2C(=O)O1,-76.2% (active)
14,CC(C)CCN1CCN=C1N(C)C,3.25% (inactive)
15,Cc1ccc(/C=N/NC(=O)COc2ccccc2-c2ccccc2)cc1,-81.9% (active)
16,CCN(CC)c1ccc2oc(=O)c(C)nc2c1,-70.4% (active)
17,O=C(CCCN1C(=O)C(c2ccccc2)Oc2cccnc21)Nc1ccccc1Br (configuration not stated),4.91% (inactive)
18,COc1cc(CNC(=O)c2cc3n(n2)CCCN(Cc2cccc(F)c2)C3=O)cc(OC)c1OC,-12.3% (inactive)
19,O=C(Oc1ccc(-c2nnco2)cc1)c1ccc(F)c(S(=O)(=O)N2CCOCC2)c1,34.8% (inactive)
20,Cc1cccc(CC(=O)N2CC(=O)Nc3ccc(F)cc3C2c2ccccc2)c1 (configuration not stated),12% (inactive)
21,COc1ccc(CC(=O)Nc2ccc(-c3nnc(-c4ccc(C)cc4)o3)cc2)cc1,-63.2% (active)
22,O=C(Nc1cc(Cl)cc(Cl)c1)c1ccc2c(c1)N(Cc1cccc(Cl)c1)C(=O)c1ccccc1S2=O (configuration not stated),16.5% (inactive)

row,Compound,"activity change, negative = inhibition"
1,COc1ccccc1NC(=O)c1oc2ccccc2c1NC(=O)COc1ccccc1OC,2.62% (inactive)
2,O=C(C[n+]1cc(-c2ccc(Cl)c(Cl)c2)n2c1CCC2)c1cccs1,-37.8% (inactive)
3,Cc1ccc(NC(=O)c2ccc(CN3CC(=O)N4CCCCC4C3=O)cc2)c(Cl)c1 (configuration not stated),48% (inactive)
4,O=C(CSc1nc2c(c(=O)[nH]1)CN(Cc1ccc3c(c1)OCO3)CC2)Nc1cc(F)ccc1F,-1.41% (inactive)
5,CCCN(CC(=O)Nc1ccccc1C)C(=O)c1ccc(OCC(=O)N2CCOCC2)c(OCC)c1,0.271% (inactive)
6,COc1cc2c(cc1OC)C(/C=C/c1ccco1)=NCC2,-61.3% (active)
7,N#Cc1ccc(-c2cccs2)nc1SCc1ccc(Br)cc1,5.81% (inactive)
8,Cc1nc(CNS(=O)(=O)c2ccc(Oc3ccccc3)cc2)cs1,-90.1% (active)
9,Cc1nc2ccn(Cc3cccs3)c(=O)c2cc1C(=O)NCc1ccc(Cl)cc1,0.24% (inactive)
10,CCOC(=O)N/N=C/c1cccnc1,-60.5% (active)
11,CNC(=O)/C(=C\C=C\c1ccccc1)NC(=O)c1ccc([N+](=O)[O-])cc1,45.3% (inactive)
12,Cc1cccc(N=C2NC(=O)/C(=C/c3cn(C)c4ccccc34)S2)c1,-80% (active)
13,O=C(N/N=C/c1cccnc1)c1cc2ccccc2cc1O,-98% (active)
14,Cc1ccc(C(=O)N2CCc3cc(CNC(=O)c4ccc(Br)cc4)ccc32)cc1,-17.7% (inactive)
15,CCCCN(C)C(=O)c1ccc2c(c1)N(CC)C(=O)c1ccccc1S2(=O)=O,-8.24% (inactive)
16,Cc1ccc(-n2nc(CO)c(C(=O)NCCc3ccccc3)n2)cc1,18.9% (inactive)
17,O=C(Nn1cc(C(=O)N2CCN(c3ccccc3F)CC2)c2ccccc2c1=O)c1cnccn1,43.2% (inactive)
18,COc1ccc(-n2nnc(-c3nsc(NC(=O)c4ccc(C)c(C)c4)n3)c2C)cc1Cl,-9.03% (inactive)
19,COc1ccccc1C(=O)COC(=O)CNS(=O)(=O)c1ccc(NC(C)=O)cc1,5.34% (inactive)
20,O=C(COc1ccc(NC(=O)c2ccccc2[N+](=O)[O-])cc1)c1ccc(F)cc1,-16.6% (inactive)
21,CC(=O)N1CCc2cc(S(=O)(=O)NC(Cc3ccccc3)C(=O)NCc3ccc(C)cc3)ccc21 (configuration not stated),-12.2% (inactive)
22,COc1ccc(C(=O)Nc2cccc(C(=O)OCc3cc(=O)n4c5c(sc4n3)CCCC5)c2)cc1,-36% (inactive)

row,Compound,"activity change, negative = inhibition"
1,O=C(CN1CCSc2ccccc21)N1CCN(c2ccccc2)CC1,-1.62% (inactive)
2,CCCCOc1ccc(CSC(=N)N)cc1[N+](=O)[O-],-63.8% (active)
3,Cn1c(C(=O)Nc2cccc(C(F)(F)F)c2)cc2c(=O)n3ccccc3nc21,63.8% (inactive)
4,COc1ccc(-c2nc(Cn3c(=O)cc(C)c4c(C)nn(-c5ccccc5)c43)c(C)o2)cc1OC,18.8% (inactive)
5,CC(C)c1ccc(NC(=O)Cn2nnc(C(=O)NCCc3ccccc3)c2N)cc1,7.46% (inactive)
6,O=C(NCCc1ccccc1)C(=O)NCC(c1ccco1)S(=O)(=O)c1ccccc1 (configuration not stated),-21.8% (inactive)
7,O=C(CCC1CCCN(C(=O)c2ccc(F)c(F)c2)C1)N1CCN(c2ccccn2)CC1 (configuration not stated),-29.8% (inactive)
8,Cc1cc(N2C(=O)C(=O)/C(=C(/O)c3ccccc3)C2c2cccc(Br)c2)no1 (configuration not stated),-20.6% (inactive)
9,CN(C(=O)CSc1nc2ccccc2n1Cc1ccccc1C#N)c1ccccc1,-3.45% (inactive)
10,Cc1ccc(-c2cc(C(=O)Oc3ccccc3Cl)no2)cc1C,81.2% (inactive)
11,CCCCN(CC)C(=O)CN(C)S(=O)(=O)c1cccc2nsnc12,0.246% (inactive)
12,Cc1ccc(-c2nn(C(C)(C)C)c3ncnc(N)c23)cc1,-69.5% (active)
13,CCc1ccc(C2C(C(=O)Nc3ccccc3)=C(C)Nc3c(C(=O)Nc4ccc(C)cc4)cnn32)cc1 (configuration not stated),-39.9% (inactive)
14,Cc1c(C(=O)N2CCCC2)oc2c1-c1nn(CC(=O)NCc3ccc(OC(C)C)cc3)cc1CC2,-68.3% (active)
15,Cc1cc(NC(=O)CSCc2ccccc2C)no1,-34.5% (inactive)
16,CCOC(=O)c1ccc(NC(=S)N2CCN(c3ccccn3)CC2)cc1,0.324% (inactive)
17,Clc1ccc2c(c1)C1=C(C(c3ccncc3)O2)C(c2ccc(Br)cc2)n2ncnc2N1 (configuration not stated),-78.3% (active)
18,Cn1nc(C(=O)OCC(=O)N(Cc2ccccc2)C(C)(C)C)c2ccccc2c1=O,2.54% (inactive)
19,CSc1ncccc1C(=O)NCC(c1ccco1)N1CCCCC1 (configuration not stated),-4.3% (inactive)
20,CCCOc1ccccc1C1CC(=O)Nc2cc3c(cc21)OCO3 (configuration not stated),-61.8% (active)
21,Cc1nc(SCC(=O)N2CCN(c3ccccc3)CC2)[nH]c(=O)c1C,17.7% (inactive)
22,Cc1ccccc1CSCCNC(=O)C1CCN(S(=O)(=O)Cc2ccccc2)CC1,-4.14% (inactive)

row,Compound,"activity change, negative = inhibition"
1,NC(=O)c1ncc(C(F)(F)F)cc1Oc1ccc(F)cc1,0.451% (inactive)
2,Cc1ccccc1OCC(=O)Nc1c(C(=O)Nc2ccccc2F)oc2ccccc12,11.7% (inactive)
3,Cc1ccc(C)c(N2CCN(CCCNC(=O)Nc3ccc(Cl)cc3)CC2)c1,-76.9% (active)
4,CCOC(=O)[C@H]1[C@H]2COc3ccc(Br)cc3[C@@H]2N2C(=O)CN(C)C(=O)[C@@]12C,4.78% (inactive)
5,CC(=O)N1CCc2c(sc(NC(=O)CCS(=O)(=O)c3ccc(C)cc3)c2C(N)=O)C1,5.61% (inactive)
6,CCN1CCc2nc3sc(C(=O)Nc4ccccc4OC(F)(F)F)c(N)c3cc2C1,-25.3% (inactive)
7,COc1ccc(-c2cn3c(C)c(C(=O)Nc4cc(C)cc(C)c4)sc3n2)cc1,27.8% (inactive)
8,Cc1ccc2oc(C(=O)Nc3ccc(S(=O)(=O)N4CCCCCC4)cc3)cc(=O)c2c1,5.06% (inactive)
9,O=C(OCCOc1ccccc1Cl)c1cc(S(=O)(=O)N2CCCCC2)ccc1N1CCOCC1,-69.8% (active)
10,Cc1ccc(CN2CCc3nc(N4CCN(C)CC4)ncc3C2)cc1,-6.43% (inactive)
11,COc1ccc2[nH]c3nc(SCC(=O)NC4CC4)nnc3c2c1,13.8% (inactive)
12,O=C(CCNc1n[nH]c(=O)[nH]c1=O)N/N=C\c1ccc(Br)cc1,0% (inactive)
13,CCOC(=O)c1ccc(N2C(=O)c3n[nH]c(-c4ccco4)c3C2c2ccc(O)cc2)cc1 (configuration not stated),-8.9% (inactive)
14,C=C(C)C1CC=C(C)/C(=N\NC(=O)CNc2ccccc2OC)C1 (configuration not stated),-21.5% (inactive)
15,CCCCc1nn2c(=O)cc(COC(=O)c3cccc(NC(=O)COc4ccccc4)c3)nc2s1,31.4% (inactive)
16,CN(C)CCNC(=O)Cc1ccc([N+](=O)[O-])cc1,-3.93% (inactive)
17,O=C(CCN1CCCO1)N1CCCC(N2CCN(c3cccc(C(F)(F)F)c3)CC2)C1 (configuration not stated),69.3% (inactive)
18,COc1ccccc1NC(=O)CSC1=Nc2ccccc2C2=NC(CC(=O)NCc3cccs3)C(=O)N12 (configuration not stated),11.4% (inactive)
19,CCOc1ccc(-n2c(SCC(=O)NCc3ccccc3)nc3n[nH]c(C)c3c2=N)cc1,35.6% (inactive)
20,CC(C)[C@H]1COCCS(=O)(=O)N1Cc1ccccc1-c1cccc2c1sc1ccccc12,-19% (inactive)
21,CC1(C(=O)NS(=O)(=O)c2cccs2)CCN1C(=O)Cc1ccc(-c2ccccc2)cc1 (configuration not stated),-1.93% (inactive)
